The text below walks through data of PubChem BioAssay (EPA / NIEHS).

Results filed as inconclusive are left out. Calls of active or inactive are those of the source. How the source made its calls, unless noted: active means hit-call score of the fitted dose curve at least 0.9, where 1 is the maximum; inconclusive means response in the unintended direction; inactive means score below 0.9.

Test [1] can be described thus: ATG_TCF_b_cat_CIS: Attagene CIS-FACTORIAL HepG2 Assay for human T-Cell-Factor with beta-catenin (TCF/b-cat) (AID 2282965; active means hit-call score of the fitted dose curve at least 0.9, where 1 is the maximum; inactive means score below 0.9). The settings on record: HepG2 TCF/beta-catenin cis-reporter transcription, actives raise or lower the signal. The gist of the method: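 Endogenous TCF/LEF activity read as reporter transcript level via RT-PCR and capillary electrophoresis fluorescence in transfected HepG2, 24 h exposure; gain or loss of signal fitted against DMSO controls.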

A short description of test [2]: ATG_TAL_CIS: Attagene CIS-FACTORIAL HepG2 Assay for human TAL Basal Promoter (AID 2282966; active means hit-call score of the fitted dose curve at least 0.9, where 1 is the maximum; inactive means score below 0.9;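 further: background control endpoint measuring basal TAL promoter reporter mRNA not a specific factor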). The settings on record: HepG2 Attagene cis-factorial TAL promoter reporter; actives raise or lower the signal. The gist of the method: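 Human hepatoma HepG2 cells, transfected with promoter-regulated reporter units, were treated 24 h. Reporter transcript levels, measured through RT-PCR and capillary electrophoresis, were fitted for gain or loss relative to DMSO.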

The nature of test [3]: ATG_TGFb_CIS: Attagene CIS-FACTORIAL HepG2 Assay for human Transforming Growth Factor (TGF) (AID 2282967; active means hit-call score of the fitted dose curve at least 0.9, where 1 is the maximum; inactive means score below 0.9). The settings on record: HepG2 Attagene CIS TGFb reporter, mRNA transcription; actives raise or lower the signal. The gist of the method:
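Liver HepG2 line, cis-factorial reporter panel, 24 h dosing. Quantitation: RT-PCR products labeled with 6-FAM, cut with HpaI, resolved by capillary electrophoresis; DMSO-referenced bidirectional analysis.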

Test [4] in a line: ATG_VDRE_CIS: Attagene CIS-FACTORIAL HepG2 Assay for human Vitamin D Receptor Element (VDRE) (AID 2282968; active means hit-call score of the fitted dose curve at least 0.9, where 1 is the maximum; inactive means score below 0.9). The settings on record: HepG2 VDRE cis-reporter transcription, actives raise or lower the signal. The gist of the method: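 Measures endogenous factor activity through cis-element-driven reporter transcripts in transiently transfected HepG2. Cells are treated 24 h; reporter mRNA is quantified by RT-PCR and capillary electrophoresis; fitting is bidirectional.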

In test [5] the target is Estrogen receptor (Homo sapiens) (UniProt P03372). The test is described as follows: ATG_ERa_TRANS: Attagene TRANS-FACTORIAL HepG2 Assay for human Estrogen Receptor alpha (ERa) (AID 2282970). The settings on record: HepG2 Attagene TRANS ERa GAL4 reporter, mRNA. The gist of the method:
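Signal derives from fluorescence of labelled reporter PCR fragments separated by capillary electrophoresis. HepG2 cells transiently carrying multiple GAL4-UAS reporter units were treated 24 hours, and induction above DMSO baseline was fitted as activity.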

In test [6] the target is X-box-binding protein 1 (Homo sapiens) (UniProt P17861). As to the kind of experiment: ATG_Xbp1_CIS: Attagene CIS-FACTORIAL HepG2 Assay for human X-box Binding Protein 1 (XBP1) (AID 2282972; active means hit-call score of the fitted dose curve at least 0.9, where 1 is the maximum; inactive means score below 0.9). The settings on record: HepG2 XBP1 cis-element reporter, Attagene multiplex; actives raise or lower the signal. The gist of the method: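 Changes in reporter transcript abundance, read by RT-PCR and capillary electrophoresis, reflect endogenous transcription factor activity. Transfected HepG2 cells received compound for 24 hours; DMSO defined baseline for bidirectional analysis.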
X-box-binding protein 1 (Homo sapiens), sequence (P17861 whole entry, looked up): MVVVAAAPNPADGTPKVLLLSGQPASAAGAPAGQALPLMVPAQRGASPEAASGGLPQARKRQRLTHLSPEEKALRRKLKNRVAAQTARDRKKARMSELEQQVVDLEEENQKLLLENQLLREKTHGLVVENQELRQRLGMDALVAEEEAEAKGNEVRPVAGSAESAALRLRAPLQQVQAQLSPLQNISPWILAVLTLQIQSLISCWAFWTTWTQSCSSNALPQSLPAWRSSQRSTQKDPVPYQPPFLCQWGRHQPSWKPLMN

Test [7] deals with Glucocorticoid receptor (Homo sapiens) (UniProt P04150). As to the kind of experiment: ATG_GR_TRANS: Attagene TRANS-FACTORIAL HepG2 Assay for human Glucocorticoid Receptor (GR) (AID 2282978).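 Further: activators score as hits since higher reporter transcript over DMSO is fitted.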 The settings on record: HepG2 Attagene TRANS GR reporter, mRNA transcription. The gist of the method:
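HepG2 cells transiently transfected with GAL4-UAS reporter units and exogenous GR-Gal4 chimera, dosed 24 h. Reporter mRNA by RT-PCR, FAM labeling, HpaI digest and capillary electrophoresis; gain-of-signal fit versus DMSO.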

Test [8] deals with Bile acid receptor (Homo sapiens) (UniProt Q96RI1). As to the kind of experiment: ATG_FXR_TRANS: Attagene TRANS-FACTORIAL HepG2 Assay for Farnesoid X Receptor (FXR) (AID 2282979).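 Further: hits raise reporter mRNA above DMSO so AC50 marks FXR activation.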 The settings on record: HepG2 Attagene TRANS FXR-GAL4 reporter transcription. The gist of the method: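 After 24 h chemical treatment of transfected HepG2 cells, GAL4-UAS reporter transcripts driven by an exogenous FXR-GAL4 fusion were measured by RT-PCR and capillary electrophoresis. Increases over DMSO were fitted.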
Bile acid receptor (Homo sapiens), sequence (Q96RI1 whole entry, looked up, the tested form may be a part): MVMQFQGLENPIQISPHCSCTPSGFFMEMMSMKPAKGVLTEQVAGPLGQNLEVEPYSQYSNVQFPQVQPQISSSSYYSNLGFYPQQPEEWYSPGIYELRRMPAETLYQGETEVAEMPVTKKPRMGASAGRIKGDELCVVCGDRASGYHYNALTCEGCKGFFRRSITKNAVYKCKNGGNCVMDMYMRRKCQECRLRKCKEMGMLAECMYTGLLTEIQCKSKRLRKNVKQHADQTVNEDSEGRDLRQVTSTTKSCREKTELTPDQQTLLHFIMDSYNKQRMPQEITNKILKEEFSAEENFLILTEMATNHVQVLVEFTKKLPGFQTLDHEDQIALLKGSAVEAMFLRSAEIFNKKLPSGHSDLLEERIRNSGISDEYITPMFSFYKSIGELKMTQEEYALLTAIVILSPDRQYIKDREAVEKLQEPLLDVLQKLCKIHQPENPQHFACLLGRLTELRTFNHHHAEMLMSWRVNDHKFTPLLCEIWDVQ

Test [9] can be described thus: ATG_M_06_TRANS: Attagene TRANS-FACTORIAL HepG2 Assay for M06 Transcription Factor (Internal Marker) (AID 2282983).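 On AC50: potency for rise in reporter mRNA above DMSO baseline.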 Conditions: HepG2 Attagene TRANS M06 internal marker reporter. The gist of the method:
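Multi-reporter-transfected HepG2, 24 h treatment; reporter transcripts quantified via RT-PCR, primer-extension labelling and CE. DMSO-normalized gain-of-signal fit.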

The target in test [10] is Oxysterols receptor LXR-beta (Homo sapiens) (UniProt P55055). The test is described as follows: ATG_LXRb_TRANS: Attagene TRANS-FACTORIAL HepG2 Assay for human Liver X Receptor beta (LXRb) (AID 2282981). The settings on record: HepG2 Attagene TRANS GAL4-LXRb reporter, mRNA. The gist of the method: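 After 24 h of chemical treatment, transfected HepG2 cells yield total RNA; reporter cDNA is PCR-amplified, FAM-labelled, HpaI-cut and run on capillary electrophoresis. Signal reflects chimeric LXRb-Gal4 activity on GAL4-UAS reporters.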
Oxysterols receptor LXR-beta (Homo sapiens), sequence (P55055 whole entry, looked up, the tested form may be a part): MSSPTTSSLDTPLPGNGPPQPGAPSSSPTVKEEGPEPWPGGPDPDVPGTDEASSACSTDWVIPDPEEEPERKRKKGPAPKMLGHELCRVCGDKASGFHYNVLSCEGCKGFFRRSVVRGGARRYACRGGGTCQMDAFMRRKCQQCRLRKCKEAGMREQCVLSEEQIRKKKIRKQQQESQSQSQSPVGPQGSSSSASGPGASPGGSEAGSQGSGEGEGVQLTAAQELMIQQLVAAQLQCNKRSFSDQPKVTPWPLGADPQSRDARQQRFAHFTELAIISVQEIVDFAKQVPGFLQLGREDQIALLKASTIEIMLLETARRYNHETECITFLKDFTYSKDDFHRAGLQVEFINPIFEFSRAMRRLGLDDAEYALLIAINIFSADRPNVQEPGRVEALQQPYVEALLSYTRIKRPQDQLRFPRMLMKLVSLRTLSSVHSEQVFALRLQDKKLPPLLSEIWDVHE

Test [11] can be described thus: ATG_M_32_TRANS: Attagene TRANS-FACTORIAL HepG2 Assay for M32 Transcription Factor (Internal Marker) (AID 2282984). The settings on record: HepG2 Attagene TRANS M32 internal marker reporter. The gist of the method: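 Cell-based TRANS-format assay in HepG2: exogenous chimeric GAL4 reporter units transiently expressed, compounds applied 24 h. Reporter mRNA detected by RT-PCR plus capillary electrophoresis; this readout is an internal background marker.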

Test [12] can be described thus: ATG_M_19_TRANS: Attagene TRANS-FACTORIAL HepG2 Assay for M19 Transcription Factor (Internal Marker) (AID 2282974). The settings on record: HepG2 Attagene TRANS-FACTORIAL M19 internal marker reporter. The gist of the method:
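HepG2 transiently transfected with GAL4-UAS multiplex reporter constructs, exposed 24 h; reporter RNA quantified by RT-PCR, 6-FAM labeling, HpaI digestion and capillary electrophoresis; internal background marker fitted upward versus DMSO.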

Test [13] is described as follows: ATG_GAL4_TRANS: Attagene TRANS-FACTORIAL HepG2 Assay for GAL4 (Internal Marker) (AID 2282976). Conditions: HepG2 Attagene TRANS GAL4 internal marker reporter. The gist of the method: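 Liver HepG2 line bearing multiplexed GAL4-UAS reporter constructs; 24 h chemical treatment. Transcripts were quantified as fluorescent fragments on capillary electrophoresis after RT-PCR and HpaI cut, with activity fitted upward from DMSO.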

Test [14] deals with Oxysterols receptor LXR-alpha (Homo sapiens) (UniProt Q13133). As to the kind of experiment: ATG_LXRa_TRANS: Attagene TRANS-FACTORIAL HepG2 Assay for human Liver X Receptor alpha (LXRa) (AID 2282980). The settings on record: HepG2 Attagene TRANS reporter, LXRa transactivation. The gist of the method: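 In this multiplexed TRANS system, compounds act on HepG2 cells carrying GAL4-UAS reporter units and a receptor-GAL4 fusion for 24 h. Induced reporter RNA is amplified, fluorescently labelled and sized by capillary electrophoresis, with DMSO as baseline.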
Oxysterols receptor LXR-alpha (Homo sapiens), sequence (Q13133 whole entry, looked up, the tested form may be a part): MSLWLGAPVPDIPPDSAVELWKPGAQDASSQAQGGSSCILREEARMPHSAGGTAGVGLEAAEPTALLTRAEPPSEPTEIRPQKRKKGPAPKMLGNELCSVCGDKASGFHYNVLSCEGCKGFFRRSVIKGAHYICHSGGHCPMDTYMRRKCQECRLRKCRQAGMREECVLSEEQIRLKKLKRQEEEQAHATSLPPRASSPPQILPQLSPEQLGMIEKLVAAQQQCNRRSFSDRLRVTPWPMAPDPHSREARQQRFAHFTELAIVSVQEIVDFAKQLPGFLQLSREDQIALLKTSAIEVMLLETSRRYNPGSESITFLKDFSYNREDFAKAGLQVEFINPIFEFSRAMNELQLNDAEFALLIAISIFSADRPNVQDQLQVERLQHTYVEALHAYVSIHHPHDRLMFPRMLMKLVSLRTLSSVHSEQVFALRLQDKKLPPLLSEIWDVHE

Test [15] addresses Nuclear receptor subfamily 1 group I member 3 (Homo sapiens) (UniProt Q14994). As to the kind of experiment: ATG_CAR_TRANS: Attagene TRANS-FACTORIAL HepG2 Assay for human Constitutive Androstane Receptor (CAR) (AID 2282969).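 Further: activators raise reporter mRNA above DMSO so AC50 marks induction.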 The settings on record: HepG2 Attagene TRANS-FACTORIAL CAR reporter. The gist of the method: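 Signal is reporter mRNA induction relative to DMSO, measured 24 h after dosing by RT-PCR with fluorescent primer extension and capillary electrophoresis. Human HepG2 liver cells carried transiently transfected chimeric NR-Gal4/GAL4-UAS reporter constructs.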

Test [16] concerns the target Nuclear receptor subfamily 4 group A member 2 (Homo sapiens) (UniProt P43354). As to the kind of experiment: ATG_NURR1_TRANS: Attagene TRANS-FACTORIAL HepG2 Assay for human Nuclear Receptor Related Protein 1 (NURR1) (AID 2282985). Conditions: HepG2 Attagene TRANS reporter, mRNA readout. The gist of the method: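 Measures transcriptional activation by an exogenous NR-Gal4 chimera in transfected HepG2 liver cells. After 24 h, reporter RNA is reverse-transcribed, amplified and resolved by capillary electrophoresis; DMSO defines baseline.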

For test [17], the target named is Hepatocyte nuclear factor 4-alpha (Homo sapiens) (UniProt P41235). As to the kind of experiment: ATG_HNF4a_TRANS: Attagene TRANS-FACTORIAL HepG2 Assay for human Hepatocyte Nuclear Factor 4 alpha (HNF4a) (AID 2282982). The settings on record: HepG2 HNF4a transactivation reporter, mRNA readout. The gist of the method:
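Multiplexed reporter assay: transfected HepG2, 24 h exposure, total RNA → oligo(dT) RT → PCR → 6-FAM extension → HpaI digest → CE fluorescence. DMSO = negative control.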

Glucocorticoid receptor (Homo sapiens), sequence (P04150 whole entry, looked up, the tested form may be a part): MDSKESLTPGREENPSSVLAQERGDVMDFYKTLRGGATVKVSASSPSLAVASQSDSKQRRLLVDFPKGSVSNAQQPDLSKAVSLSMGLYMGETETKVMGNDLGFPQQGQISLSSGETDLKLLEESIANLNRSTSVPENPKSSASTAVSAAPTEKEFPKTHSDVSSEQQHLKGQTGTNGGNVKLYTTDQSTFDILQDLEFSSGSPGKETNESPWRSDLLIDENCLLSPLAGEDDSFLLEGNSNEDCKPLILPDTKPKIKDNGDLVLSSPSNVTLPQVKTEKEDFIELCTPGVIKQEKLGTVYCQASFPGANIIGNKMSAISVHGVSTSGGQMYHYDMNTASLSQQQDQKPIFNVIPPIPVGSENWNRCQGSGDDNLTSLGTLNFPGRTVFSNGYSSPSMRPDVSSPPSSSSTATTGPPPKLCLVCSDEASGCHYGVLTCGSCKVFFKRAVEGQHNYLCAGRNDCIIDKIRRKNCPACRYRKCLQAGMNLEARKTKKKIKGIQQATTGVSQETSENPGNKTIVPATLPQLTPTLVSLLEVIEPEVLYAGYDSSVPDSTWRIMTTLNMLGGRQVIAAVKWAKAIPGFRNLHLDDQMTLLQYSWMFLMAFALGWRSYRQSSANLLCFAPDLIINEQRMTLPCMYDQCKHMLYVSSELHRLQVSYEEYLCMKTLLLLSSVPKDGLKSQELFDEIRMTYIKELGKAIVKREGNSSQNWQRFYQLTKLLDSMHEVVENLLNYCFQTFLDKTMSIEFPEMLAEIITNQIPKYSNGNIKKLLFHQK
Estrogen receptor (Homo sapiens), sequence (P03372 whole entry, looked up, the tested form may be a part): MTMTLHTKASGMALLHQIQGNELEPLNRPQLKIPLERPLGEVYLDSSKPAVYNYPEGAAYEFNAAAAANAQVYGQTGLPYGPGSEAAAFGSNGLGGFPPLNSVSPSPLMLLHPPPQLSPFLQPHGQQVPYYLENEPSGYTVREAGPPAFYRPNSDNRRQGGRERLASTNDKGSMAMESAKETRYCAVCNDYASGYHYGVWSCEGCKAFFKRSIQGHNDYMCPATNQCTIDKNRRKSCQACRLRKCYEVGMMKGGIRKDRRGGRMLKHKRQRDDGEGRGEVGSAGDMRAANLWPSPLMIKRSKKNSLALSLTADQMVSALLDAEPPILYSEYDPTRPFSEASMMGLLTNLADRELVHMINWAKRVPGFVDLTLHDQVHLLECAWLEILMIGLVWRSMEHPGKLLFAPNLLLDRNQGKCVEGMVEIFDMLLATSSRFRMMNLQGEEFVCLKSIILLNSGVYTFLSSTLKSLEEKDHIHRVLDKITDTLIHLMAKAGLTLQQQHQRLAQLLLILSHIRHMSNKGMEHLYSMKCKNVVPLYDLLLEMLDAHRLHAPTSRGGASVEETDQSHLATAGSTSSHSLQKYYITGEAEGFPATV
Hepatocyte nuclear factor 4-alpha (Homo sapiens), sequence (P41235 whole entry, looked up): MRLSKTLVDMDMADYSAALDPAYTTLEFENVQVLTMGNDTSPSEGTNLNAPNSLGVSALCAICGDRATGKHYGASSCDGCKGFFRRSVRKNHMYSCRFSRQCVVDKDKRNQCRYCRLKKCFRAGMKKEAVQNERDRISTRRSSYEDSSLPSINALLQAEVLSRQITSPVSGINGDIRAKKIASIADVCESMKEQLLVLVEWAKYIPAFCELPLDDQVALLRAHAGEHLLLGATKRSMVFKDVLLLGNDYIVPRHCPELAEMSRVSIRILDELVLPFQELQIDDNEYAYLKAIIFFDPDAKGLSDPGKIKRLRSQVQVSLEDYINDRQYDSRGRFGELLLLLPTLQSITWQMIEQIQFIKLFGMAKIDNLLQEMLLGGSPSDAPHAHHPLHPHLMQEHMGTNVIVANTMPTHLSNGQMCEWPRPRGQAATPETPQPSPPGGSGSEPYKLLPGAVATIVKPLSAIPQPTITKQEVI
Nuclear receptor subfamily 1 group I member 3 (Homo sapiens), sequence (Q14994 whole entry, looked up, the tested form may be a part): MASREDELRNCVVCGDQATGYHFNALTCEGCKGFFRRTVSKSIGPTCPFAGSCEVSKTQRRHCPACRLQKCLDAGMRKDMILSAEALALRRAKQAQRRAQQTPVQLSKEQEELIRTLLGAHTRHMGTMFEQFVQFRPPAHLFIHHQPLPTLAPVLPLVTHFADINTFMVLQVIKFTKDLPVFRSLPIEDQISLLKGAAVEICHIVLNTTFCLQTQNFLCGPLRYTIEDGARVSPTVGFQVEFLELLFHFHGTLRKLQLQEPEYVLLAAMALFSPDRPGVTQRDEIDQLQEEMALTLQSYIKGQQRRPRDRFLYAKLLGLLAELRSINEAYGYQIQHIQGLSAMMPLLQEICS
Nuclear receptor subfamily 4 group A member 2 (Homo sapiens), sequence (P43354 whole entry, looked up, the tested form may be a part): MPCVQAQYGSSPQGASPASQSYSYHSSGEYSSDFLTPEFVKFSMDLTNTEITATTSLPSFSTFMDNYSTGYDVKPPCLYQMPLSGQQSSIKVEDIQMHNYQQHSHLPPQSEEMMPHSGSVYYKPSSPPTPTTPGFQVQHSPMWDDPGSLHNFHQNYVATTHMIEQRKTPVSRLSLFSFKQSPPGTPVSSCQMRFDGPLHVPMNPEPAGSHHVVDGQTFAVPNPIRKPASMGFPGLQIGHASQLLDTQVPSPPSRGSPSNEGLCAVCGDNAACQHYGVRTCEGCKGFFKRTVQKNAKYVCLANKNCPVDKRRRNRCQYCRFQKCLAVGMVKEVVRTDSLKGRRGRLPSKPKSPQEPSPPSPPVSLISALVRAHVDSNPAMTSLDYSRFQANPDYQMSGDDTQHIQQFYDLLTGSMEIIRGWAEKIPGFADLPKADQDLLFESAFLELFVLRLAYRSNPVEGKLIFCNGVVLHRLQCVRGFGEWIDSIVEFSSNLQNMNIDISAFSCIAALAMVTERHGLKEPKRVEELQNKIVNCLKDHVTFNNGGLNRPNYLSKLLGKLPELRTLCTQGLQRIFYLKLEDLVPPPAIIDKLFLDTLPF

Consider `Cc1cc(C)c(C(=O)P(=O)(c2ccccc2)c2ccccc2)c(C)c1`, for which the call in [1], in test [2], in test [3], in test [7] and in test [8] was inactive. Besides, the AC50 in test [4] was 0.54 µM (active); in test [5] it was 25.5 µM (active); in test [6] it was 53.4 µM (active); in test [9], 173 µM (active).

As to `Cc1cccc(N)c1`, the call in [1], in [2], in [3], in test [4], in test [6] and in test [10] was inactive. Moreover, the outcome in [9] and in [11] was inactive.

Regarding `Cc1ccc(O)cc1C`, the compound was called inactive in [1], in [2], in [3], in test [6], in test [12] and in [13]. Besides, the AC50 in [5] was 72.4 µM (active).

With `O=C(O)C1C(C(=O)O)C2(Cl)C(Cl)=C(Cl)C1(Cl)C2(Cl)Cl` (stereo not given), the compound was classed as inactive in [1], in test [2], in test [3], in test [5], in test [6] and in [7]. Further, the outcome in [14], in test [10], in test [9] and in test [11] was inactive.

As for `CCCCc1ccc(O)cc1`, the compound was classed as inactive in [1], in test [2], in test [3], in test [15], in [6] and in test [13]. The compound was called inactive in test [7], in test [8], in test [9], in test [11] and in test [16]. Also, the AC50 in [5] is 4.66 µM (active).

On to `c1cc2c3c(cccc3c1)CC2`, for which the compound was classed as inactive in test [1], in test [2], in test [3], in test [15], in [5] and in test [6]. Moreover, the call in [7], in test [10], in test [17] and in test [11] was inactive.

With `CCCCN(CCCC)N=O`, the outcome in test [1], in test [2], in test [3], in [5], in [6] and in test [13] was inactive. In addition, the result in test [7], in test [8], in test [17] and in test [9] was inactive.

As for `CC1=C(C(=O)Nc2ccccc2)S(=O)(=O)CCO1`, the outcome in test [1], in test [2], in test [3], in test [6], in [7] and in test [8] was inactive. The call in [10] and in test [9] was inactive. In addition, the AC50 in test [4] was 9.33 µM (active).
